Laboratory results from ChEMBL document CHEMBL4513146, “CO-ADD screening of Karazin Kharkiv National University (Ukraine) compounds”.
Measured potencies and affinities stand elsewhere.

Assays:
[1] = test system: Klebsiella pneumoniae; conditions: Concentration 32 ug.mL-1;; ASSAY_TEST Inhibition of Bacterial Growth; detection method Absorption (OD600); MEDIA CAMHB; plate type 384well; NBS; CORNING #3640; time 18 hr
[2] = test system: Candida albicans; conditions: Concentration 32 ug.mL-1; ASSAY_TEST Inhibition of Fungal Growth; detection method Absorption (OD530)
[3] = test system: Cryptococcus neoformans; conditions: Concentration 32 ug.mL-1; ASSAY_TEST Inhibition of Fungal Growth; detection method Resazurin; Absorption (OD600-OD570); plate type 384well; NBS; CORNING #3640

| SMILES | Inhibition [1] [%] | Inhibition [2] [%] | Inhibition [3] [%] |
| --- | --- | --- | --- |
| COc1cccc(-n2ccn3c(SCC(=O)NC(C)C)nnc3c2=O)c1 | 10.83 | 1.96 | -12.8 |
| Cc1ccc(-c2cc3c4nn(CC(=O)N5CCN(c6ccc(F)cc6)CC5)c(=O)n4ccn3n2)cc1C | 7.51 | 1.65 | -26.79 |
| Cc1ccc(NC(=O)Cn2nc3ccc(SC(C)(C)C)nn3c2=O)c(Cl)c1 | 7.92 | 7.14 | -20.56 |
| CSc1ccc(-c2noc(Cn3nc4ccc(-c5ccccc5)nn4c3=O)n2)cc1 | -3.08 | 17.1 | -6.64 |
| Cc1nc(-c2ccccc2)cc2nn(CC(=O)Nc3ccc4c(c3)OCO4)c(=O)n12 | 6.91 | 0.14 | -7.69 |
| COc1cc(NC(=O)Cn2nc3c(Sc4cccc(F)c4)nccn3c2=O)cc(OC)c1 | 4.9 | 1.46 | -6.36 |
| CC(C)c1nnc2c(=O)n(CC(=O)Nc3cccc(Br)c3)c3ccccc3n12 | 13.24 | 6.25 | -13.28 |
| CCc1ccc(NC(=O)Cn2nc3c(Oc4cccc(OC)c4)nccn3c2=O)cc1 | -4.18 | 2.5 | -4.27 |
| COc1cccc(CN(c2ccc(F)cc2)S(=O)(=O)c2cccn3cnnc23)c1 | -0.69 | -0.06 | -1.54 |
| COc1ccc(-c2cc3c4nnc(SCC(=O)Nc5ccc(C)cc5Cl)n4ccn3n2)cc1 | 11.06 | 0.54 | -30.51 |
| N#Cc1ccc(NC(=O)Cn2nc3c(SC4CCCCC4)nccn3c2=O)cc1 | 10.51 | 3.23 | -20.35 |
| O=C(Cn1nc2ccc(SCc3ccc(Cl)cc3)nn2c1=O)Nc1ccc2c(c1)CCC2 | 12.2 | 7.4 | -25.38 |
| COc1ccccc1NC(=O)Cn1nc2n(CCCOC(C)C)c(=O)c3ccccc3n2c1=O | 12.77 | 2.2 | -35.55 |
| COc1cccc(NC(=O)Cn2nc3ccc(-c4ccc(C)c(C)c4)nn3c2=O)c1 | -6.86 | 8.09 | -10.05 |
| Cc1c(Cl)cccc1NC(=O)CSc1nc2ccccc2n2c(C)nnc12 | 13.43 | 0.95 | -27.73 |
| COc1ccc(-c2cc3c4nn(CC(=O)Nc5ccc(C)cc5C)c(=O)n4ccn3n2)cc1 | 11.47 | 2.57 | -20.53 |
| COc1cc(NC(=O)C(C)Sc2nnc3c(=O)n(-c4ccccc4OC)ccn23)cc(OC)c1 (stereo not drawn) | 11.13 | 1.4 | -7.6 |
| CCOc1ccc(-n2ccn3c(SCC(=O)Nc4cccc(Cl)c4)nnc3c2=O)cc1 | 10.12 | 2.64 | -5.2 |
| O=C(CCc1nnc2c(N3CCCCC3)nc3ccccc3n12)NCc1ccc(Br)cc1 | 7.61 | 2.54 | -23.12 |
| COc1cccc(-n2ccn3c(SCC(=O)c4c[nH]c5ccc(OC)cc45)nnc3c2=O)c1 | 12.06 | 5.77 | -34.12 |
| O=C(Cn1nc2c(=O)n(-c3ccc(Br)cc3)ccn2c1=O)Nc1cc(F)ccc1F | 9.16 | 1.05 | -5.83 |

| SMILES | Inhibition [1] [%] | Inhibition [2] [%] | Inhibition [3] [%] |
| --- | --- | --- | --- |
| COc1ccccc1-n1ccn2c(SCC(=O)Nc3ccc(F)cc3F)nnc2c1=O | 8.27 | 0.36 | -9.49 |
| CCc1ccccc1Sc1nccn2c(=O)n(CC(=O)Nc3cccc(C)c3)nc12 | 4.48 | -0.7 | -3.25 |
| COc1ccc(NC(=O)Cn2nc3c(Sc4ccccc4)nccn3c2=O)cc1Cl | -2.59 | 0.73 | 2.33 |
| CC1CCc2c(sc3ncn4c(=O)n(CC(=O)Nc5ccc6c(c5)CCC6)nc4c23)C1 (stereo not drawn) | 13.08 | 4.62 | -27.54 |
| Cc1[nH]c2ccccc2c1C(=O)CSc1nnc2c(=O)n(-c3ccc(Br)cc3)ccn12 | 4.84 | 1.31 | -12.52 |
| O=C(CSc1nc2ccccc2n2cnnc12)N1CCN(c2ccc(F)cc2)CC1 | 8.82 | 1.33 | 6.24 |
| CCc1nnc2c(=O)n(CC(=O)Nc3ccc(Br)cc3F)c3ccccc3n12 | 8.6 | 6.85 | -13.86 |
| N#CCn1nc2n(Cc3ccccc3)c(=O)c3ccc(C(=O)NC4CCCCC4)cc3n2c1=O | 4.19 | 1.65 | -13.83 |
| O=C(CCc1nnc2c(N3CCCCC3)nc3ccccc3n12)NCc1ccc2c(c1)OCO2 | 14.18 | 10.16 | -25.55 |
| Cc1ccc(NC(=O)Cn2nc3c(N4CCOCC4)nccn3c2=O)cc1F | 7.04 | 3.27 | -4.33 |
| Cc1cccc(N(Cc2cccc(F)c2)S(=O)(=O)c2cccn3c(C)nnc23)c1 | 14.45 | 2.26 | -8.56 |
| Cc1ccc(NC(=O)Cn2nc3c4cc(-c5ccc(C)c(C)c5)nn4ccn3c2=O)cc1C | 4.54 | 4.1 | -9.03 |
| Cc1ccc(Cn2nc3c(=O)n(-c4cccc(Cl)c4C)ccn3c2=O)cc1 | 10.23 | 6.45 | -17.53 |
| N#Cc1ccc(NC(=O)Cn2nc3c(SCc4ccc(Cl)cc4)nccn3c2=O)cc1 | 12.55 | 4.94 | -19.24 |
| Cc1ccc(NC(=O)Cn2nc3c(Oc4ccccc4C)nccn3c2=O)cc1F | 11.18 | -0.61 | -11.02 |
| Cc1c(Cl)cccc1-n1ccn2c(=O)n(Cc3ccccc3Cl)nc2c1=O | -1.96 | -2.16 | -12.25 |
| CCCCN(CC)C(=O)CSc1nnc2c(=O)n(Cc3ccccc3F)ccn12 | 7.9 | 2.5 | -19.25 |
| Cc1ccc(C)c(NC(=O)Cn2nc3cc(C)nc(Nc4ccc(F)cc4)n3c2=O)c1 | 5.73 | 2.17 | -16.31 |
| Cc1ccc(-n2ccn3c(=O)n(Cc4ccccc4Cl)nc3c2=O)cc1C | 4.31 | 3.38 | -10.75 |
| COc1cccc(-n2ccn3c(SCc4cccc(Cl)c4)nnc3c2=O)c1 | 8.66 | 0.25 | -7.39 |
| O=c1c2nnc(SCc3ccc(F)cc3)n2ccn1-c1ccc(Br)cc1 | 4.74 | 2.87 | -8.82 |

| SMILES | Inhibition [1] [%] | Inhibition [2] [%] | Inhibition [3] [%] |
| --- | --- | --- | --- |
| Cc1ccc(NC(=O)Cn2nc3c(Sc4ccccc4)nccn3c2=O)c(Br)c1 | 0.72 | 22.67 | -9.68 |
| COc1ccc(-c2cc3c4nnc(CCC(=O)NCc5ccc(OC)c(OC)c5)n4ccn3n2)cc1 | 12.53 | 2.24 | -11.61 |
| COc1ccc(NC(=O)Cn2nc3c(Oc4ccc(C)cc4)nccn3c2=O)cc1Cl | 0.22 | 18.79 | -4.53 |
| Cc1cc2nn(CC(=O)Nc3ccccc3)c(=O)n2c(Nc2ccc(C)c(F)c2)n1 | 9.53 | 4.54 | -5.9 |
| O=C(Cn1nc2ccc(-c3ccccc3)nn2c1=O)Nc1cccc(Cl)c1 | 2.74 | 18.56 | -15.44 |
| Cc1cccc(Sc2nccn3c(=O)n(CC(=O)N4CCN(c5ccc(F)cc5)CC4)nc23)c1 | -8.7 | 3.19 | -30.97 |
| COc1ccc2[nH]cc(C(=O)CSc3nnc4c(=O)n(-c5ccc(F)cc5)ccn34)c2c1 | 12.89 | 3.24 | -7.69 |
| Cc1ccc(NC(=O)Cn2nc3c(N4CCCC(C)C4)nccn3c2=O)cc1C (stereo not drawn) | -5.74 | 1.72 | -9.99 |
| O=C(Cn1nc2ccc(SCc3ccc(Cl)cc3)nn2c1=O)Nc1ccc2c(c1)OCO2 | 15.3 | 22.84 | -22.42 |
| COc1cccc(-n2ccn3c(SCC(=O)NCc4ccc(Cl)cc4)nnc3c2=O)c1 | 6.58 | 0.82 | -6.96 |
| Cc1ccccc1CSc1nnc2c(=O)n(-c3ccc(Br)cc3)ccn12 | 3.65 | 15.24 | -9.13 |
| Cc1cc(C)cc(Nc2nc(C)cc3nn(CC(=O)Nc4ccccc4)c(=O)n23)c1 | 9.53 | 4.6 | -8.58 |
| C=Cc1ccc(CN(c2ccc(C(C)C)cc2)S(=O)(=O)c2cccn3cnnc23)cc1 | 14.46 | 3.5 | -17.09 |
| COC(=O)c1sccc1NC(=O)Cn1nc2c(Oc3ccc(C)cc3)nc3ccccc3n2c1=O | 13.09 | 3.6 | -31.95 |
| O=C(CCc1nnc2c(N3CCCCC3)nc3ccccc3n12)NCc1ccc(Cl)cc1 | 14.26 | 2.29 | -23.16 |
| O=C(Cn1nc2ccc(Sc3cccc(F)c3)nn2c1=O)NCc1ccc(Cl)cc1 | 0.3 | 1.92 | -3.51 |
| CCc1nnc2c(SCC(=O)Nc3cccc(Br)c3)nc3ccccc3n12 | 4.36 | 4.07 | -27.47 |
| Cc1ccc(Cl)cc1NC(=O)CSc1nnc2c(=O)n(-c3ccccc3)ccn12 | 9.22 | 2.4 | -17.19 |
| COc1ccccc1Cn1c(=O)c2sccc2n2c(=O)n(Cc3ccc(Br)cc3)nc12 | 3.07 | -0.38 | -8.06 |
